Compound activity as filed in PubChem.
NS1 inh – inhibitors of influenza NS1 protein function; 270,000 compounds, 0.4% hits; Potency, µM (highest dose often 46.1 µM); AID 2326; calls by dose curve; also: actives are rising curves; nearly all actives have a fitted effect of over 50% in size
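A cell-based growth assay was used: compounds that relieve NS1-induced slow growth of budding yeast raise OD600. Assay medium was yeast nitrogen base with ammonium sulphate and -URA supplement, pH 6.0, with 2% galactose.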
RE007 growth inh – less growth of the S. pombe RE007 Vpr strain. S. pombe RE007 Vpr strain, BacTiter-Glo ATP luminescence, 24 h. AID 651644. 360,000 compounds, 0.21% hits. Potency, µM (top dose mostly 92.2 µM), usual class: inhibitors; active = well fitted falling curve with a large enough effect; inconclusive = small, poorly fitted or top-dose-only effect; inactive = no such curve, though single readings can be large or run the other way; also: nearly all actives have a fitted effect of over 50% in size
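Fission yeast RE007 carrying one integrated HIV-1 vpr copy, seeded at OD 0.01 in PMG+AL medium with 23 nL pinned compound. Grown 24 h at 30 degrees; viability read by BacTiter-Glo luminescence after 5 min.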
LmPK inh – inhibitors of Leishmania mexicana pyruvate kinase | Q27686 | purified LmPK, Kinase-Glo ATP luminescence, 1 h | Potency, µM (highest dose often 57.5 µM), hits mostly inhibitors | 290,000 compounds, 0.37% hits | AID 1721
Target sequence (Q27686 whole entry, looked up): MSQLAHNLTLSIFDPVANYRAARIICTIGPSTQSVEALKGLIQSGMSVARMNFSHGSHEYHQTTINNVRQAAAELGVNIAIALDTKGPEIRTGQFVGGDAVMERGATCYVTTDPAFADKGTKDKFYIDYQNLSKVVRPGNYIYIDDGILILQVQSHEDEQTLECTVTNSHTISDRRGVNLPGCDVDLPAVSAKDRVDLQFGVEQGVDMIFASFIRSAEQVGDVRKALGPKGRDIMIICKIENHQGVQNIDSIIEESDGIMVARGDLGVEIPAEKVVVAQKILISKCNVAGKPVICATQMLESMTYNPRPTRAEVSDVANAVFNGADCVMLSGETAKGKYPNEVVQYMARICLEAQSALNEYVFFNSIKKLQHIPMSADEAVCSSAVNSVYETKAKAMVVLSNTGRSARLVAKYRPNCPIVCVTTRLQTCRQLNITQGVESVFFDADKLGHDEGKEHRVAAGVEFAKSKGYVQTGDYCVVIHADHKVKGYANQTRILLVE
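ATP generated from ADP (0.1 mM) and PEP (0.5 mM) by 0.1 nM LmPK over 1 h at room temperature (pH 7.2 imidazole buffer) was detected by coupled luciferase luminescence. Values were normalized to uninhibited and no-enzyme wells.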
FBPA Giardia inh – Giardia lamblia aldolase inhibition. A8B2U2. purified Giardia FBPA. Potency, µM (doses to about 59.6 µM), usual class: inhibitors. 290,000 compounds, 0.71% hits. AID 2451; also: nearly all actives have a fitted effect of over 55% in size
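40 nM FBPA preincubated 10 min at RT with compound (up to 57.5 uM final), then substrate plus GAPDH/TPI/NAD/arsenate coupling and diaphorase/resazurin added. Fluorescence read after 20 min at RT, 525/598 nm.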
TbPYK inhibitor – blocks Trypanosoma brucei pyruvate kinase; Q57TT1; TbPYK enzyme, Kinase-Glo Plus ATP luminescence, 45 min; Potency, µM (titrated, usually from 76.8 µM), usual class: inhibitors; 410,000 compounds, 0.12% hits; also: nearly all actives have a fitted effect of over 50% in size
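Luminescent Kinase-Glo Plus end-point after 45 min room-temperature reaction of T. brucei pyruvate kinase started with 130 uM ADP (final). Buffer TEA 50 mM pH 7.2 with KCl, MgCl2, BSA, Tween-20; titration-based qHTS with fitted concentration-effect curves.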
Sm TGR block – blocks Schistosoma mansoni thioredoxin glutathione reductase; Q962Y6; purified TGR, DTNB reduction, TNB absorbance 405 nm; Potency, µM (titrated, usually from 114 µM), usual class: inhibitors; 360,000 compounds, 3% hits; AID 485364; also: nearly all actives have a fitted effect of over 60% in size
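First, TGR (20 nM dispensed) and NADPH were mixed with compound. Second, a 15 min room-temperature incubation followed. Third, further NADPH and then DTNB were added to start the reaction. Finally, TNB absorbance was monitored kinetically.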
Hits are given with their value; - = inactive; ? = inconclusive; . = no result shown; [ ] = another dose, or the depositor's remark. In the library only some 3.5% were active in any assay of this set; here they are far more common. Unless noted, calls follow the shape of the dose curve; as a rule, active = well fitted curve in the direction sought with a large enough effect; inconclusive = small, poorly fitted or top-dose-only effect, or another doubt; inactive = no such curve, though single readings can be large; an effect the other way counts as inactive or inconclusive.

SMILES | NS1 inh | RE007 growth inh | LmPK inh | FBPA Giardia inh | TbPYK inhibitor | Sm TGR block
COc1ccccc1NC(=O)c1ccc(COc2ccccc2OC)o1 | - | - | - | - | - | -
N#CC(C#N)=Cc1ccc(C=C(C#N)C#N)cc1 | - | - | - | ? | - | 2.24µM
CC(OC(=O)/C=C/c1ccco1)C(=O)Nc1cccc([N+](=O)[O-])c1 (stereo not drawn) | - | - | - | - | - | ?
Cc1[nH]c2ccccc2c1C(=O)COC(=O)c1ccc([N+](=O)[O-])s1 | - | 63.1µM | - | - | - | .
Cc1oc2ncn(CC(C)C)c(=O)c2c1C(=O)N(CCN(C)C)Cc1ccccc1 | . | . | . | . | - | -
Cc1ccc(NC(=O)N2CCc3c([nH]c4ccccc34)C2c2ccccc2F)c(Cl)c1 (stereo not drawn) | . | . | . | . | - | -
CCc1cccc(NC(=O)Cn2nc3c4cc(F)ccc4n(Cc4cccc(C)c4)cc-3c2=O)c1 | . | . | . | . | - | -
Cc1cc(C(=O)CCl)c(C)n1CCc1ccc(Cl)cc1 | - | - | - | - | - | 7.9µM
CC(=O)c1cccc(NC(=O)Cn2nc(C(F)(F)F)c3c2CCC3)c1 | . | . | . | . | - | -
COc1ccc(/C=N/NC(=O)CNC(=O)/C=C/c2ccco2)cc1OC | - | - | - | - | - | 25µM
Oc1ccc(N=Cc2ccc(-c3cccs3)s2)cc1 | - | - | - | 3.5µM | - | 22µM
CC(C)(CO)NC(=S)NCc1ccco1 | - | - | - | ? | - | 25µM
Cc1cccc(NC(=O)C2CCCN(S(=O)(=O)c3ccc4c(c3)oc(=O)n4C)C2)c1C (stereo not drawn) | . | . | . | . | - | -
CCCN1CCC(=O)N([C@H](CSc2ccc(C)cc2)c2ccccc2)CC1 | - | - | - | - | - | 45µM
COC(=O)CN1C(=O)CSc2ccc(S(=O)(=O)Nc3ccc(Cl)cc3C)cc21 | . | . | . | . | - | -
Cc1c(NC(=O)c2cccs2)c(=O)n(-c2ccccc2)n1C | - | - | - | - | - | -
Cc1ccc(CNc2ccc([N+](=O)[O-])cc2C(N)=O)cc1 | . | - | . | . | - | -
COc1ccc(C2/C(=C(/O)c3ccc(C)cc3)C(=O)C(=O)N2CCCN2CCOCC2)cc1 (stereo not drawn) | - | - | - | - | - | 45µM
C1=CC(Cc2cncs2)c2ccccc21 (stereo not drawn) | . | - | . | . | - | 50µM
Oc1ccc(N=Cc2ccc(OCc3ccccc3)cc2)cc1 | - | - | - | 20µM | - | 4µM
CCOC(=O)c1c(C)oc2c1c(C(c1cccnc1)N1CCN(C)CC1)c(O)c1ccccc12 (stereo not drawn) | - | . | - | ? | . | 0.56µM
COc1cccc(-c2ccnc3c(-c4ccc(F)cc4)c(C)nn23)c1 | . | . | . | . | - | -
Clc1ccc(-c2nnc(-c3ccco3)nc2N2CCCCC2)cc1 | - | - | - | - | ? | 2.8µM
Cc1cc(S(=O)(=O)ON2C(=O)c3ccccc3C2=O)ccc1F | - | - | ? | - | - | 0.79µM
CC(=O)Nc1nc2n(n1)C(c1ccccc1)C=C(c1ccccc1)N2 (stereo not drawn) | - | - | - | - | - | 3.98µM
SMILES | NS1 inh | RE007 growth inh | LmPK inh | FBPA Giardia inh | TbPYK inhibitor | Sm TGR block
O=C(CSC1=N/C(=C/c2ccco2)C(=O)N1c1ccc(OC(F)F)cc1)NC1CCS(=O)(=O)C1 (stereo not drawn) | . | - | - | - | - | 39.8µM
Cc1ccc(-n2ncc3c(NCCC4=CCCCC4)ncnc32)cc1 | . | . | . | . | - | -
CC(=O)N1CCc2cc(S(=O)(=O)CCC(=O)NCc3ccc(C)o3)ccc21 | - | - | - | - | - | 11µM
CCc1nn2c(=O)cc(COC(=O)c3ccccc3)nc2s1 | . | . | . | . | - | -
CC(=O)c1ccc(NC(=S)Nc2ccc(N3CCOCC3)cc2)cc1 | . | - | - | - | - | 45µM
COc1ccc(-c2nc(CS(=O)CC(=O)N3CCCC3)c(C)o2)cc1 (stereo not drawn) | - | - | - | - | - | 7.1µM
COc1cc(-c2ccc(N=Nc3ccc4c(S(=O)(=O)O)cc(S(=O)(=O)O)c(N)c4c3O)c(OC)c2)ccc1N=Nc1ccc2c(S(=O)(=O)O)cc(S(=O)(=O)O)c(N)c2c1O | . | . | . | 14µM | . | .
CC(=O)N1CC[C@H]2CC(=O)CC[C@@]21C | . | . | . | - | . | .
COc1ccccc1/C=C/C(=O)NCC(=O)N/N=C/c1ccccc1 | . | - | - | - | - | -
CSc1ncc(/C=C2/C(=O)NC(=O)N(c3ccc(C(C)C)cc3)C2=O)cn1 | - | . | - | - | - | 11µM
Cc1c(-c2ccccc2)n(-c2ccc(Cl)cc2)c2nc3c(c(=O)n(C)c(=O)n3C)n12 | . | . | . | . | - | -
c1csc(C2C3=C(Nc4ncnn42)c2ccccc2OC3)c1 (stereo not drawn) | - | - | - | - | - | 45µM
COc1ccc(C2=C(C)C(N3CCC(C(=O)NCc4ccco4)CC3)=NS2(=O)=O)cc1 | . | . | . | . | - | -
CCOc1ccc(N2C(=O)/C(=C/c3ccc(C)o3)C(=O)NC2=S)cc1 | - | - | - | ? | ? | 1.4µM
Cc1ccccc1CN1C(=O)c2ccccc2Sc2ccc(C(=O)NC3CCCCC3)cc21 | . | . | . | . | - | -
S=C(NCc1ccccc1)Nc1cccc2cnccc12 | - | - | - | - | - | ?
CCOc1ccc(C2c3c(oc4ccc(C)cc4c3=O)C(=O)N2CCCN(C)C)cc1 (stereo not drawn) | . | . | . | . | - | -
Cc1ccc(C2C=C(c3ccc(Cl)cc3)Nc3nc(NS(=O)(=O)c4ccccc4)nn32)cc1 (stereo not drawn) | . | . | . | . | - | 31.6µM
CCCc1cc(-c2n[nH]c(=S)n2CC(C)C)cs1 | - | - | ? | - | ? | -
COc1cccc(CNC(=O)c2ccc(-c3nc(CS(=O)(=O)c4ccccc4)c(C)o3)cc2)c1 | . | . | . | . | - | 28µM
CCOc1ccc(C(Nc2cccnc2)c2cc(Cl)c3cccnc3c2O)cc1 (stereo not drawn) | - | ? | - | ? | - | 0.32µM
C[C@H]1Cc2c(COc3ccccc3)nc3c(c2CO1)CN(C(=O)c1cccnc1)CC3 | . | . | -[11.5 µM] | -[12.9 µM] | . | .
COc1cccc(CN2CCNC(=O)C2CC(=O)NCCN2CCOCC2)c1OC (stereo not drawn) | - | - | - | . | - | -
COc1ccc2c(c1)cc1c(=O)n(CC(=O)NC3CC3)nc(C)n12 | . | . | . | . | - | -
O=C(O)c1ccc(/C=N\Nc2ccc(S(=O)(=O)N3CCOCC3)cc2[N+](=O)[O-])cc1 | - | - | - | - | - | 45µM
O=C1c2cccc3cccc(c23)C(=O)N1OS(=O)(=O)c1ccccc1 | - | - | - | - | - | -
